IMPase Li inh – IMPase inhibition in cells with lithium potentiation | CHO-M1 cells, IP1 TR-FRET (IP-One), carbachol + lithium | AID 1457 | 0.35% of 210,000 active | Potency, µM (titrated, usually from 59.4 µM), hits mostly inhibitors; active means well fitted inhibition curve with a large enough effect; inconclusive means small, poorly fitted or top-dose-only effect; inactive means no such curve, though single readings can be large or run the other way;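 further: IP1 builds up when IMPase is blocked and the TR-FRET signal falls; nearly all actives have a fitted effect of over 50% in size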
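IP1 accumulation measured by competitive TR-FRET in lysed CHO-M1 cells after 30 min compound exposure at 37C, with a small lithium addition to potentiate weak responses. Hill-equation AC50 from ratio and donor-channel data.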
ALDH1A1 block – ALDH1A1 (human) enzyme inhibition; P00352; Purified ALDH1A1, NADH fluorescence, propionaldehyde substrate; Potency, µM (series often up to 75.3 µM), most hits filed as inhibitors; 7.3% of 220,000 active; AID 1030
IMPase cell inh – membrane-permeable compound that blocks inositol monophosphatase; P97697; inhibition (IP1 accumulation), % at 46.1 µM; CHO-M1 cells, IP1 accumulation, HTRF TR-FRET ratio; 120,000 tested, under 10 active; active means well fitted curve in the direction sought with a large enough effect in the signal ratio, not every such curve was filed as active; inconclusive means small, poorly fitted or top-dose-only effect, or a change in a side signal; inactive means no such curve, though single readings can be large or run the other way; the % refers to the signal ratio;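 further: cells stimulated with carbachol in lithium chloride buffer; higher means more IMPase inhibition seen as more IP1 and lower FRET ratio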
Target sequence (P97697 whole entry, looked up): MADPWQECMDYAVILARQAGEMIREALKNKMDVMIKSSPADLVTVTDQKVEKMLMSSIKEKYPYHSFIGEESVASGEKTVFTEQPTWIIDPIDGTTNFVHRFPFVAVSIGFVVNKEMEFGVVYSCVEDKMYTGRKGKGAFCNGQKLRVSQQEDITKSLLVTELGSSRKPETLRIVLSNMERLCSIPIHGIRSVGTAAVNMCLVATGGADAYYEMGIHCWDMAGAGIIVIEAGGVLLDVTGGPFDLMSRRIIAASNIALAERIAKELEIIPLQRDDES
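Measured: the HTRF emission ratio (665/620 nm) plus the 620 nm donor channel, each fitted to the Hill equation to give AC50. Cells were CHO-M1 given compounds up to 46 uM and a 30 min carbachol stimulation at 37C.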
PNC inhibitor – perinucleolar compartment assembly inhibition | PC3M PTB-GFP, PNC prevalence imaging, 16 h; stronger effect = lower value | activity change (PNC), negative = inhibition, % at 10 µM | 3.1% of 140,000 active | AID 2417;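 active means readout at or below -70, meaning at least 70% loss of cells showing the perinucleolar compartment, a nuclear body marking cancer cells; inconclusive means readout between -30 and a set limit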
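Compounds are pinned in duplicate onto adhered PC3M cells stably expressing GFP-tagged PTB and incubated 16 h at 37 C. Cells are then fixed, nuclei stained with Hoechst, and PNC-positive cells counted.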
HPGD block – inhibitors of human 15-hydroxyprostaglandin dehydrogenase (HPGD) | Potency, µM, most hits filed as inhibitors | purified HPGD, NADH fluorescence kinetic, PGE2 substrate | 4.3% of 150,000 active
Target sequence (P15428 whole entry, looked up): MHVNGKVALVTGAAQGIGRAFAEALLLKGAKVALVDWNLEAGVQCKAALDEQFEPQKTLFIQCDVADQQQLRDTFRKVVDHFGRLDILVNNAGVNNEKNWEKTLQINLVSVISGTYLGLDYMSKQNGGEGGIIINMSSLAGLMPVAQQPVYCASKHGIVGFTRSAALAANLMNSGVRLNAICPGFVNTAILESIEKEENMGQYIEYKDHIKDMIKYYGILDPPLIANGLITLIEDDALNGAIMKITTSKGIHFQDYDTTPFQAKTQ
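NADH formation kinetics: reaction with 30 uM PGE2 and 1 mM NAD+ (final), 20 nM enzyme, Tris-HCl pH 8 with Tween 20, after 15 min compound preincubation at room temperature. Fluorescence change, last versus first of five reads.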
Large screens that a line does not name were inactive. Hits are enriched below; roughly 11% of the tested compounds scored in any of these assays. Unless noted, the call rests on the fitted dose curve; in most records, active means well fitted inhibition curve with a large enough effect (not every such curve was filed as active); inconclusive means small, poorly fitted or top-dose-only effect, or another doubt; inactive means no such curve, though single readings can be large or run the other way.

COC(=O)c1cn(C(=O)c2ccc(Br)o2)c2ccccc12	ALDH1A1 block 32µM, PNC inhibitor inconclusive
c1cncc(-c2nc(NCCN3CCOCC3)c3ccccc3n2)c1	none (no result: IMPase cell inh, PNC inhibitor)
O=C(c1cc(C(F)(F)F)cc(C(F)(F)F)c1)N1CCC2(CC1)CN(c1ccccn1)C2	ALDH1A1 block inconclusive, HPGD block inconclusive (no result: IMPase cell inh, PNC inhibitor)
O=C(c1ccc2snnc2c1)N1CCCCC1	PNC inhibitor -100, HPGD block 16µM
CN1CCN(C(=S)NC(=O)c2ccc(Cl)cc2)CC1	ALDH1A1 block 17.8µM (no result: IMPase cell inh, PNC inhibitor, HPGD block)
Cc1ccc(S(=O)(=O)Nc2ccc3c(c2)OCCO3)cc1C	ALDH1A1 block inconclusive (no result: IMPase cell inh, PNC inhibitor, HPGD block)
S=C(NCC1CCCO1)Nc1ccccc1Cl (configuration not stated)	HPGD block 13µM (no result: IMPase cell inh)
O=C(/C=C/c1ccc(O)c(O)c1)OCCc1ccccc1	ALDH1A1 block inconclusive, HPGD block inconclusive (no result: IMPase cell inh, PNC inhibitor)
O=C(NC(=S)NCCC1=CCCCC1)c1cccnc1	ALDH1A1 block 14.1µM (no result: IMPase cell inh, PNC inhibitor, HPGD block)
CCc1ccc(-c2cn(-c3nc(C)cc(C)n3)c(=N)o2)cc1	ALDH1A1 block inconclusive, PNC inhibitor inconclusive
O=C(OCc1cc2ccccc2[nH]c1=O)c1ccncc1	IMPase cell inh inconclusive, PNC inhibitor -100
N#Cc1cccc(NC(=O)N2CCC3(CC2)CCN(C(=O)c2csnn2)CC3)c1	IMPase Li inh 11.2µM, ALDH1A1 block inconclusive (no result: IMPase cell inh, PNC inhibitor)
COc1ccc(C(=O)CSc2nnc(NC(=O)C3CC(=O)N(c4ccccc4C)C3)s2)cc1 (configuration not stated)	ALDH1A1 block 11.2µM
O=C(CSC1CC(=O)N(CCc2ccccc2)C1=O)Nc1cccc(Cl)c1 (configuration not stated)	HPGD block 7.94µM
S=c1[nH]nc(-c2cccnc2)o1	none
Cc1nn(Cc2c(Cl)cccc2Cl)c(C)c1NC(=O)c1cc(C(C)C)on1	PNC inhibitor -101.7
Cc1nn(Cc2ccc(Cl)cc2Cl)c(C)c1NC(=O)CCl	ALDH1A1 block 8.91µM, IMPase cell inh inconclusive
CCn1c(SCC(=O)N/N=C/C(C)=C/c2ccco2)nnc1-c1ccccc1	ALDH1A1 block 20µM
Sc1ccc2ccccc2c1CNCc1ccccc1	none (no result: IMPase cell inh, PNC inhibitor)
O=C(c1ccccc1)c1ccc(OCCn2cnc3ccccc3c2=O)cc1	ALDH1A1 block inconclusive, PNC inhibitor inconclusive, HPGD block 4.5µM
O=C(CN1CCN(c2ccccn2)CC1)Nc1ccc(OCc2ccccc2)cc1	ALDH1A1 block inconclusive
Cc1ccccc1NS(=O)(=O)c1cc(C(=O)NCCC2=CCCCC2)ccc1Cl	ALDH1A1 block 20µM, PNC inhibitor inconclusive
O=C1NC(=O)c2cc([N+](=O)[O-])ccc21	none (no result: IMPase cell inh, PNC inhibitor)
CC(=O)c1cc(CN2CCN(C3CCN(C(C)C)CC3)C(CCO)C2)cs1 (configuration not stated)	none (no result: IMPase cell inh, PNC inhibitor, HPGD block)
C=CCNC(=O)c1cc(Cl)ccc1[N+](=O)[O-]	none (no result: IMPase cell inh)
O=c1c(-c2ccc(O)cc2)coc2cc(O)cc(O)c12	HPGD block 25µM (no result: PNC inhibitor)
CN1CCN(C(=O)c2cc3nc(-c4ccc(F)cc4)cc(C(F)(F)F)n3n2)CC1	HPGD block 11µM
Cc1ccc(O)c(C2=Nc3ccccc3N=C(c3cccc(F)c3)C2)c1	none (no result: IMPase Li inh, ALDH1A1 block, PNC inhibitor, HPGD block)
COC(=O)c1cc(OC)c(=O)c2c(OC)c(OC)ccc2c1	none (no result: IMPase cell inh, PNC inhibitor)
CO[C@H]1COC(=O)CCC[C@H](C)[C@@H](OC)COC(=O)C/C=C\[C@@H]1C	none (no result: IMPase Li inh, IMPase cell inh, PNC inhibitor, HPGD block)
COc1ccc(Cn2nnnc2C(c2cc(OC)ccc2OC)N2CCC(C(N)=O)CC2)cc1 (configuration not stated)	ALDH1A1 block 14µM
CCOc1cccc(=O)c2c(C)n(CC(=O)c3ccccc3)c(C)c12	ALDH1A1 block 8.9µM (no result: IMPase cell inh, PNC inhibitor, HPGD block)
COc1cccc(CC2CC(=O)N(c3ccc4c(C)cc(=O)oc4c3)C2=O)c1 (configuration not stated)	ALDH1A1 block 1.4µM (no result: IMPase cell inh, PNC inhibitor, HPGD block)
Fc1cccc(NC(=S)NCCc2ccccc2)c1	ALDH1A1 block inconclusive (no result: IMPase cell inh)
CC(C)=CCc1c(O)cc2occ(-c3ccc4c(c3)OCO4)c(=O)c2c1O	HPGD block 25µM (no result: IMPase cell inh, PNC inhibitor)
O=C(CNC(=O)c1ccc2c(c1)OCCO2)N/N=C/c1cccc(Br)c1	ALDH1A1 block inconclusive (no result: IMPase cell inh, PNC inhibitor, HPGD block)
Cc1ccc(S(=O)(=O)NCCN=C(CN2CCCC2)NS(=O)(=O)c2ccc(C)cc2)cc1	ALDH1A1 block 4.5µM, PNC inhibitor inconclusive
Nc1ccc(N2CCCCC2)cc1N1CCCCC1	ALDH1A1 block 4µM
COC(=O)c1cc(OC)c(OC)cc1NC(=S)N1CCN(C/C=C/c2ccccc2)CC1	ALDH1A1 block inconclusive (no result: IMPase cell inh)
COc1cccc2c1OCC/C2=N\NC(=O)C(C)Oc1ccc([N+](=O)[O-])cc1 (configuration not stated)	ALDH1A1 block inconclusive (no result: IMPase cell inh, PNC inhibitor, HPGD block)
c1cn(CCCNc2ncnc3nc[nH]c23)cn1	PNC inhibitor -112
S=C1NC(c2ccccc2)N2C(=S)NC(c3ccccc3)N12 (configuration not stated)	ALDH1A1 block 13µM, PNC inhibitor inconclusive, HPGD block 25µM
CC(NC(=O)CN1CCc2ccccc21)c1ccccc1 (configuration not stated)	ALDH1A1 block inconclusive (no result: IMPase Li inh, HPGD block)
COc1ccccc1C1C2=C(CC(C)(C)CC2=O)Nc2nnnn21 (configuration not stated)	ALDH1A1 block 25µM, PNC inhibitor inconclusive
COc1ccc2c(c1)C(c1cc(OC)c(OC)c(OC)c1)CC(=O)O2 (configuration not stated)	none (no result: IMPase cell inh, PNC inhibitor)
COc1nc(Oc2ccc(=O)n(-c3ccccc3)n2)nc(N(C)C)n1	none (no result: IMPase Li inh, ALDH1A1 block, PNC inhibitor, HPGD block)
Cc1ccc(S(=O)(=O)NCCN=C(CN2CCOCC2)NS(=O)(=O)c2ccc(C)cc2)cc1	ALDH1A1 block 1.6µM, PNC inhibitor inconclusive
COc1ccc(C(=O)COC(=O)c2ccc(N(C)C)cc2)cc1	IMPase Li inh inconclusive (no result: IMPase cell inh, PNC inhibitor, HPGD block)
Cn1nc([N+](=O)[O-])nc1Sc1nnc(-c2ccccc2)o1	ALDH1A1 block inconclusive
CCN(CC)C(=O)c1ccc2c(=O)n(CCOC)c(=S)[nH]c2c1	ALDH1A1 block 11µM, HPGD block 14µM
CCN1CCCC1CNC(=O)c1ccc(-n2c(=O)c(=O)[nH]c3ccccc32)cc1 (configuration not stated)	none (no result: IMPase Li inh, IMPase cell inh, PNC inhibitor)
CCOC(=O)N1CCN=C1SCc1ccc(Cl)c(Cl)c1	none (no result: IMPase cell inh, PNC inhibitor, HPGD block)
C=CC1=C2C=C(C3CC3)N(CCCCO)C=C2C(=O)C(C)(OC(=O)c2ccco2)C1=O (configuration not stated)	none (no result: IMPase cell inh, PNC inhibitor)
CC1=C(C(=O)O)N2C(=O)[C@@H](NC(=O)[C@@H](N)c3ccc(O)cc3)[C@@H]2SC1	none (no result: PNC inhibitor)
